Assay results: PubChem BioAssay (NCATS)
Values joined by “and” are separate entries in the source; they are usually repeats but may differ in a detail not shown here. Identical values can stand only once. Records with an inconclusive call do not appear. Entries that show only a call come without a potency. A number with no mark means an inactive call. Active and inactive are the calls of the source. Calls come from the whole dose curve; as a rule, active = well fitted inhibition curve with a large enough effect; inconclusive = small, poorly fitted or top-dose-only effect; inactive = flat fitted curve, though single readings scatter.

System: HEK293
Experiment: Cytotoxic Profiling of Annotated Libraries Using Quantitative High-Throughput Screening (AID 1296008); note: nearly all actives have a fitted effect of over 60% in size
Conditions: Five cell lines viability, CellTiter-Glo ATP luminescence, 48-72 h; max response: active compounds read low
How it was run: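 Cytotoxicity was measured as CellTiter-Glo ATP luminescence, read after 10 min at room temperature. Compound treatment of the cells lasted 48 or 72 hr at 37 degrees Celsius in a qHTS format.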
Potency is the fitted concentration of half-maximal effect.

Compound	outcome	max response	Potency
C=C1C(=O)O[C@H]2[C@H]1[C@@H](OC(=O)C(C)CO)C[C@@]1(C)[C@H](O)CCC(=O)[C@H]21 (some centres undefined)	inactive		
C[C@@H]1O[C@@H](O[C@H]2[C@H](O)[C@@H](O)[C@H](OC[C@H]3O[C@@H](OC(=O)[C@]45CCC(C)(C)C[C@H]4C4=CCC6[C@@]7(C)C[C@H](O)[C@H](O[C@@H]8O[C@H](CO)[C@@H](O)[C@H](O)[C@H]8O)[C@@](C)(C(=O)O)C7CC[C@@]6(C)[C@]4(C)CC5)[C@H](O[C@@H]4O[C@H](CO)[C@@H](O)[C@H](O)[C@H]4O)[C@@H](O)[C@@H]3O)O[C@@H]2CO)[C@H](O)[C@H](O)[C@H]1O (some centres undefined)	inactive		
COc1cc(C/C(=C/NC(C)=O)N(CC(=O)Cc2ccccc2)C(C)=O)cc2c1OCO2	inactive		
CCC(CC)n1ccc2c(C(=O)NCc3c(C)cc(C)[nH]c3=O)cc(C#N)cc21	inactive		
COc1ccc2c3c1O[C@H]1C[C@@H](O)C=C[C@@]31CCN(C)C2	inactive		
C=C1CC/C=C(/CO)C(=O)C[C@@H]2[C@@H]1CC2(C)C	inactive		
CO/N=C(/C(=O)N[C@@H]1C(=O)N2C(C(=O)O)=C(CSC(=O)c3ccco3)CS[C@H]12)c1csc(N)n1		3.45% and -9.59%	
N[C@H]1C[C@H]1c1ccc(-c2cccc(O)c2)cc1		-29.8% and -17.5%	
COc1cc2c(Nc3ccc(Cl)c(Cl)c3F)ncnc2cc1OCC1C[C@@H]2CN(C)C[C@@H]2C1 (some centres undefined)			16.4 µM (active) and 13.2 µM (active)
COC(=O)C[C@@H]1C(C(=O)O)=CO[C@@H](O[C@@H]2O[C@H](CO)[C@@H](O)[C@H](O)[C@H]2O)/C1=C\COC(=O)/C=C\c1ccccc1	inactive		
CC(=O)OC(C)OC(=O)C(C)c1ccc(-c2ccccc2)c(F)c1 (centres undefined)		-11.4%	
CC(CCC1C(C(=O)O)=CC(=O)CC1(C)C)O[C@@H]1O[C@H](CO)[C@@H](O)[C@H](O)[C@H]1O (some centres undefined)	inactive		
O=C(C1CC1)N1CC[C@@H](Cc2n[nH]c(=O)n2-c2ccc(-c3ccc4occc4c3)cc2)C1	inactive		
O=C(Nc1cccnn1)N1CCC(=Cc2cccc(Oc3ccc(C(F)(F)F)cn3)c2)CC1			8.2 µM (active) and 13.2 µM (active)
COC(=O)C1=CO[C@@H](O[C@@H]2O[C@H](CO)[C@@H](O)[C@H](O)[C@H]2O)[C@@H]2[C@@H](C(=O)OC)[C@@H](O)C(O)[C@H]12 (some centres undefined)	inactive		
N#Cc1ccc2[nH]c(O)c(-c3ccc(CN4CCOCC4)cn3)c2c1	inactive	-0.745%	
NCc1ccc(OCCCc2sc(-c3ccc4c(c3)/C(=N/Nc3nc5ccccc5s3)CCC4)nc2C(=O)O)cc1			2.95 µM (active)
COc1c(C)c(C(=O)c2ccc(N)c(C(=O)O)c2)n2ccccc12		-16.3%	
CC(C)c1ccc(CC(=O)N2CCC[C@@H](c3cccc(OC(C)(C)C(=O)O)c3)C2)cc1	inactive		
O=C(/C=C/c1ccccc1)OCC1=CC[C@@H]2C(C(=O)O)=CO[C@@H](O[C@@H]3O[C@H](CO)[C@@H](O)[C@H](O)[C@H]3O)[C@H]12	inactive		
CCOc1cc2ncc(C#N)c(Nc3ccc(OCc4ccccn4)c(Cl)c3)c2cc1NC(=O)/C=C/CN(C)C			1.42 µM (active)
O=C(O)C[C@H](O)C[C@H](O)/C=C/c1c(C2CC2)nc2ccccc2c1-c1ccc(F)cc1			5.8 µM (active)
Cc1coc2c1CC1OC1(C)CCC1OC1(C)C2 (centres undefined)	inactive		
